# This is a sample that favours compounds with a hit; in the whole collection about 1.1% have one here.
# GALR2 antag: GALR2 antagonists in receptor-expressing cells, primary screen. actives 0.39% (n = 140,000). antagonist mode. Galanin receptor type 2 (Homo sapiens), O43603. inhibition, % at 4 µM;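 also: cells stimulated with galanin 1-16 at roughly its EC80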
# S1P2 ag: S1P2 receptor agonists, primary screen, cell-based | Sphingosine 1-phosphate receptor 2 (Homo sapiens), O95136 | S1P2-expressing cell line, agonist reporter read-out | activation, % at 4.5 µM | actives 0.46% (n = 97,000) | AID 729, 2007; in the data active = activation above about 16%
# Target sequence (O95136 whole entry, looked up): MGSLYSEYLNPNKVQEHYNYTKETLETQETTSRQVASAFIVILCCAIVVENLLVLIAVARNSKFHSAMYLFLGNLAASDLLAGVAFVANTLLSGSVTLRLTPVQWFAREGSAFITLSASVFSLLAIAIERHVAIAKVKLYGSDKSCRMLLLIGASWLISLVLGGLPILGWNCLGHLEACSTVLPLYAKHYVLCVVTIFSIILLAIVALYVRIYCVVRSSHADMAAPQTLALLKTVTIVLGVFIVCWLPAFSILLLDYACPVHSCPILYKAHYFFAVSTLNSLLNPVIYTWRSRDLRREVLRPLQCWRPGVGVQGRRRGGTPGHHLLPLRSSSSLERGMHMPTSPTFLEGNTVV
# S1P2 antag: human S1P2 receptor antagonists, primary screen, cell-based. Sphingosine 1-phosphate receptor 2 (Homo sapiens), O95136. cell-based S1P2 antagonist assay, inhibition at 5 uM. inhibition, % at 5 µM. actives 0.21% (n = 97,000). AID 736, 2007; in the data active = inhibition above about 45%;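 also: CRE beta-lactamase reporter cells expressing human S1P2 stimulated with S1P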
# GALR2 agonist: GALR2 receptor agonists, primary screen, cell-based | actives 0.48% (n = 140,000) | Galanin receptor type 2 (Homo sapiens), O43603 | AID 803, 2007 | GALR2-expressing cells, agonist activation read-out | activation, % (no concentration beside the values); in the data active = activation above about 5%, passing the limit was not always enough
# GALR2 blk conf: GALR2 antagonists, retest of hits, confirmation, cell-based. shares compounds with GALR2 antag. GALR2-expressing cells, antagonist mode, inhibition. inhibition, % at 4 µM. actives 60% (n = 480). AID 866, 2007;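 also: cells stimulated with galanin at about its EC80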
# BLA inhib ctr: inhibitors of NFAT-driven beta-lactamase reporter, confirmation, counter-screen for GALR2 antagonist project, CHO NFAT-bla cells, FRET readout; shares compounds with GALR2 antag; thapsigargin-stimulated; inhibition, % at 4.2 µM; actives 36% (n = 480);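 active = inhibition above the mean inhibition across tested compounds plus 3 SD, cut at about 27% in these data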
# Numbers stand for hits; i = inactive; nt = no result shown; ! = not active in a repeat. Rule as the data show it, unless noted: active = inhibition above about 27%; inactive = the rest.
SMILES,GALR2 antag,S1P2 ag,S1P2 antag,GALR2 agonist,GALR2 blk conf,BLA inhib ctr
Cc1cccc(-n2c(N)c(-c3nc4ccccc4n3C)c3nc4ccccc4nc32)c1,i,nt,nt,i,nt,nt
O=C(NCCCO)C12CC3CC(CC(C3)C1)C2,i,i,i,i,nt,nt
O=C(COC(=O)C1=Cc2ccccc2OC1)NC1CCCC1,i,i,i,i,nt,nt
CC(CC(=O)c1cccs1)CC(=O)c1cccs1,32.5,i,i,i,i,i
Cc1cccc(C(=O)Nc2ccc(C(=O)/C=C/c3cccnc3)cc2)c1,31.1,nt,nt,i,31.9,i
COc1cc(C(=O)O/N=C2/C=C(C)C(=O)C=C2C)cc(OC)c1OC,i,nt,nt,i,nt,nt
Cc1cc(C)c2c(N)c(-c3nc4ccccc4[nH]3)sc2n1,28,i,i,i,i,i
O=C(CSc1nc2ccccc2s1)N1c2ccccc2Sc2ccc(Cl)cc21,i,i,i,i,nt,nt
CC(=O)OC[C@H]1O[C@H](C/C=N/OC[C@@H](O)[C@H]2O[C@@H]3OC(C)(C)O[C@@H]3[C@H]2O)C=C[C@@H]1OC(C)=O,i,nt,nt,i,nt,nt
COc1cccc(-c2cc(N)nn2C(=O)Nc2ccc(Cl)cc2)c1,i,i,i,i,nt,nt
Cc1ccc(Cl)c(NC(=O)COC(=O)c2ccccc2C(=O)c2ccc(Cl)c([N+](=O)[O-])c2)c1Cl,69.2,nt,nt,i,80.1,71.1
Nc1c(C(=O)Nc2ccccc2F)sc2nc(-c3ccco3)ccc12,31.1,i,i,i,i,i
CCOC(=O)C1=C(Cc2ccc(OC)cc2)C(=O)c2ccccc2C1=O,32,i,i,i,i,i
Cc1cc(Nc2ccccc2)nc(NCc2ccccc2)n1,42.2,nt,nt,i,49.9,30.7
O=c1[nH][nH]c(-c2ccccc2)c1C=Nc1ccc(Cl)cc1,29.0,i,i,i,i,i
CCOC(=O)N1CCC(N(CCN(C)C)C(=S)Nc2cc(C)cc(C)c2)CC1,i,nt,nt,i,nt,nt
Cc1ccc(NC(=O)CN(C)C(=O)COc2c(Cl)cc(Cl)c3ccc(C)nc23)cc1,i,nt,nt,i,nt,nt
CC1=C/C(=N\OS(=O)(=O)c2ccccc2)C(C)=CC1=O,63.4,i,97.9,i,74.3,35.5
O=C(Nc1ncc(Cc2ccc(SC(F)F)cc2)s1)c1ccc(OC(F)F)cc1,32.6,nt,nt,i,i,27.1
O=c1[nH][nH]c(-c2ccccc2)c1C=Nc1cccc(Cl)c1,i,i,i,i,nt,nt
COc1cccc(C(=O)Nc2ccc(S(=O)(=O)NCc3ccco3)cc2)c1,28.8,nt,nt,i,i,i
COc1ccc(OCCNc2cc(N3CCCCC3)ccc2[N+](=O)[O-])cc1,i,i,i,i,nt,nt
O=C(O)CCc1n[nH]c(=S)[nH]c1=O,i,i,i,i,nt,nt
O=[N+]([O-])c1ccc(S(=O)(=O)CC2CSc3nc4ccccc4n32)cc1 (stereo unspecified),i,nt,nt,i,nt,nt
CCN(CC)c1ccc(/C=C2/SC(=O)N(C(C)C)C2=O)o1,45.0,nt,nt,i,i,i
SMILES,GALR2 antag,S1P2 ag,S1P2 antag,GALR2 agonist,GALR2 blk conf,BLA inhib ctr
C=CCn1nc([N+](=O)[O-])nc1Sc1cccc2cccnc12,31.2,nt,nt,i,i,i
C#CC(=O)N(c1ccc(OC)c(OC)c1)C(C(=O)NC1CCCC1)c1cccs1 (stereo unspecified),41.4,i,i,i,53.6,50.8
COc1cccc(N2C(=O)C3C(C2=O)C2C=CC3C23CC3)c1 (stereo unspecified),i,i,i,i,nt,nt
CC(NC(=O)OC(C)(C)C)C(=O)Oc1cc2oc(=O)cc(-c3ccccc3)c2cc1Cl (stereo unspecified),31.7,i,i,i,29.4,39.7
COc1ccccc1NC(=O)Cc1nn(C)c(=O)c2ccccc12,34.5,i,i,i,40.1,i
CCCCN1C(=O)Cc2c1nc(N)c1c(N)nc(N(CCC)CCC)c(C#N)c21,i,i,i,i,nt,nt
Fc1ccc(SCCc2ccncc2)cc1,32.2!,i,i,i,i,i
CCC1C/C(=C\c2cccnc2)C(=O)/C(=C/c2cccnc2)C1 (stereo unspecified),36.2,nt,nt,i,45.7,i
